Measured values published in PubChem BioAssay (Tox21).
Several values for one entry are separate records, joined by “and”; a condition that tells them apart may be missing. Equal values may be shown once. Records with an inconclusive call do not appear. A call without a number means that no potency is given here. Some structures have more than one record in an assay (separate samples or runs), and their calls can disagree. Activity calls are given as the source filed them. Unless noted, calls follow the shape of the dose curve; as a rule, active = well fitted curve in the direction sought with a large enough effect in the repeat runs; inconclusive = weak or mixed curves; inactive = no such curve, though single readings can be large; an effect the other way counts as inactive or inconclusive.

How the values were obtained:
[1] = qHTS assay to test for compound auto fluorescence at 535 nm (green) in HEK293 cells (AID 720680)
[2] = qHTS assay to test for compound auto fluorescence at 460 nm (blue) in HEK293 cell free culture (AID 720681)
In short: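 Blue fluorescence (Ex 405/Em 460 nm, triamterene-equivalent) was read immediately after pin transfer of compound or DMSO into medium (DMEM, 10% FBS) without cells.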

[3] = qHTS assay to test for compound auto fluorescence at 535 nm (green) in HEK293 cell free culture (AID 720682)
In short: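 Cell-free medium (DMEM, 10% FBS) receives compound or DMSO by pintool. Plate read directly at Ex 485/Em 535 nm. Signal converted to fluorescein equivalency.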

[4] = qHTS assay to test for compound auto fluorescence at 590 nm (red) in HEK293 cell free culture (AID 720683)
In short: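 Red-channel autofluorescence of compounds in culture medium (DMEM, 10% FBS), no cells, measured at 540/590 nm. Rose Bengal sodium is the reference fluorophore for equivalence.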

[5] = qHTS assay to test for compound auto fluorescence at 590 nm (red) in HepG2 cell free culture (AID 720684)
In short: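 Plate contents were MEM with 10% FBS plus test compound or DMSO, no cells. Fluorescence was recorded with 540 nm excitation and 590 nm emission.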

[6] = qHTS assay to test for compound auto fluorescence at 460 nm (blue) in HepG2 cell free culture (AID 720685)
In short: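 Compound (23 nL) or DMSO pinned into cell-free MEM with 10% FBS; blue fluorescence read at 405/460 nm excitation/emission, expressed as auto-fluorescence equivalency to triamterene.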

[7] = qHTS assay to test for compound auto fluorescence at 535 nm (green) in HepG2 cell free culture (AID 720686)
[8] = qHTS assay to test for compound auto fluorescence at 460 nm (blue) in HepG2 cells (AID 720687)
In short: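 Blue-channel autofluorescence (Ex/Em 405/460 nm, triamterene-equivalent) was measured after 1 hr compound exposure at 37 C, 5% CO2. Cells were HepG2, plated overnight at 37 C in MEM plus 10% FBS.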

[9] = target: Glucocorticoid receptor (Homo sapiens) (UniProt P04150); assay: qHTS assay to identify small molecule agonists of the glucocorticoid receptor (GR) signaling pathway (AID 720691; active = well fitted activation curve with a large enough effect in the signal ratio in the repeat runs, not every such curve was filed as active; the % refers to the signal ratio); details: GR-bla HeLa, beta-lactamase reporter ratio, 18 h; activation: at 62.4 µM (top of the series)
Chain of Glucocorticoid receptor (Homo sapiens) (P04150 whole entry, looked up): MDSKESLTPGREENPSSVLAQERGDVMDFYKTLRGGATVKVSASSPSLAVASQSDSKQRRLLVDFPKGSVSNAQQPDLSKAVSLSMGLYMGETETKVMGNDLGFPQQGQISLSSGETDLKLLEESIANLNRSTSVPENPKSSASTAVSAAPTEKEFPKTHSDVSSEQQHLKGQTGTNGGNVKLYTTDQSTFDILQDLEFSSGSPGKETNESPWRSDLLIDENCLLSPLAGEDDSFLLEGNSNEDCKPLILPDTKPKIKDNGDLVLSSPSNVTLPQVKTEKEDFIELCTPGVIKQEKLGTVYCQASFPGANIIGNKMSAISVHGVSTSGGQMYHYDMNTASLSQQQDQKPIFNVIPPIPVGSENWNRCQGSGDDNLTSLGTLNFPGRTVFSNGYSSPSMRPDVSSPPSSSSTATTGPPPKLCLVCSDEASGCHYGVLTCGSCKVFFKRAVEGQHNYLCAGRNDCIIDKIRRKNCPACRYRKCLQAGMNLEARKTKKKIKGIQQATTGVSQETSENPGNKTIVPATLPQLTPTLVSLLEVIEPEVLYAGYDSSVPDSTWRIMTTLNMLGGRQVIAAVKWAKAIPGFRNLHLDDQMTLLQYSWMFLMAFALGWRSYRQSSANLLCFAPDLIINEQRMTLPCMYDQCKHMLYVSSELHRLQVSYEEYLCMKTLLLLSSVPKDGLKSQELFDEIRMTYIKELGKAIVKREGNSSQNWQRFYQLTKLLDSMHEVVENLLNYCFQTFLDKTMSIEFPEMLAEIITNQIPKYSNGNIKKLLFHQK
In short: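 Beta-lactamase reporter activity, read as fluorescence intensity, was measured in GR-bla HeLa cells exposed to compounds for 18 h at 37 C and then loaded with LiveBLAzer B/G FRET substrate for 2 h at room temperature.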

[10] = target: Glucocorticoid receptor (Homo sapiens) (UniProt P04150); assay: qHTS assay to identify small molecule antagonists of the glucocorticoid receptor (GR) signaling pathway (AID 720692; active = well fitted inhibition curve with a large enough effect in the signal ratio in the repeat runs, not every such curve was filed as active; the % refers to the signal ratio; also: potency is read from the fitted curve at half-maximal effect)
In short: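 Fluorescence from cleaved LiveBLAzer B/G FRET substrate reports GRE-driven beta-lactamase in HeLa cells; compounds are tested against 5 nM dexamethasone (final) over 18 h at 37 C, substrate incubation 2 h at room temperature.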

[11] = qHTS assay to identify small molecule antagonists of the glucocorticoid receptor (GR) signaling pathway - cell viability counter screen (AID 720693); also: nearly all actives have a fitted effect of over 55% in size; also: potency is read from the fitted curve at half-maximal effect
[12] = qHTS assay for identifying genotoxic compounds that show differential cytotoxicity against isogenic chicken DT40 cell lines with known DNA damage response pathways - wild type cell line (AID 743012); also: nearly all actives have a fitted effect of over 60% in size; also: potency is read from the fitted curve at half-maximal effect
In short: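 Quantitative HTS on parental DT40 cells: 40 h compound treatment at 37 C/5% CO2, with viability then determined by CellTiter-Glo luminescence. Values serve as the DNA repair-proficient reference for differential cytotoxicity.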

[13] = qHTS assay for identifying genotoxic compounds that show differential cytotoxicity against isogenic chicken DT40 cell lines with known DNA damage response pathways - Rev3 mutant cell line (AID 743014); also: nearly all actives have a fitted effect of over 55% in size; also: potency is read from the fitted curve at half-maximal effect
[14] = qHTS assay to identify small molecule antagonists of the androgen receptor (AR) signaling pathway - cell viability counter screen (AID 743033; also: nearly all actives have a fitted effect of over 45% in size; also: potency is read from the fitted curve at half-maximal effect)
[15] = qHTS assay to identify small molecule antagonists of the androgen receptor (AR) signaling pathway using the MDA cell line - cell viability counter screen (AID 743041; also: nearly all actives have a fitted effect of over 45% in size; also: potency is read from the fitted curve at half-maximal effect)
In short: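 R1881-driven MDA-kb2 AR-luc cells, 3,000/well, were dosed with library compounds for 16 h; cell health came from CellTiter-Fluor fluorescence in the reporter wells.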

[16] = qHTS assay to identify small molecule antagonists of the thyroid receptor (TR) signaling pathway - cell viability counter screen (AID 743064); also: nearly all actives have a fitted effect of over 50% in size; also: potency is read from the fitted curve at half-maximal effect
In short: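 GH3.TRE-Luc cells, 4 h pre-plating; cpd + T3 1 nM final; 37 °C 23.5 h; CellTiter-Fluor 30 min; fluorescence read.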

[17] = qHTS assay for identifying genotoxic compounds that show differential cytotoxicity against isogenic chicken DT40 cell lines with known DNA damage response pathways - Rad54/Ku70 mutant cell line (AID 743015); also: nearly all actives have a fitted effect of over 60% in size; also: potency is read from the fitted curve at half-maximal effect
[18] = target: Androgen receptor (Homo sapiens) (UniProt P10275); assay: qHTS assay to identify small molecule antagonists of the androgen receptor (AR) signaling pathway (AID 743035; active = well fitted inhibition curve with a large enough effect in the signal ratio in the repeat runs, not every such curve was filed as active; the % refers to the signal ratio; also: potency is read from the fitted curve at half-maximal effect)
Chain of Androgen receptor (Homo sapiens) (P10275 whole entry, looked up): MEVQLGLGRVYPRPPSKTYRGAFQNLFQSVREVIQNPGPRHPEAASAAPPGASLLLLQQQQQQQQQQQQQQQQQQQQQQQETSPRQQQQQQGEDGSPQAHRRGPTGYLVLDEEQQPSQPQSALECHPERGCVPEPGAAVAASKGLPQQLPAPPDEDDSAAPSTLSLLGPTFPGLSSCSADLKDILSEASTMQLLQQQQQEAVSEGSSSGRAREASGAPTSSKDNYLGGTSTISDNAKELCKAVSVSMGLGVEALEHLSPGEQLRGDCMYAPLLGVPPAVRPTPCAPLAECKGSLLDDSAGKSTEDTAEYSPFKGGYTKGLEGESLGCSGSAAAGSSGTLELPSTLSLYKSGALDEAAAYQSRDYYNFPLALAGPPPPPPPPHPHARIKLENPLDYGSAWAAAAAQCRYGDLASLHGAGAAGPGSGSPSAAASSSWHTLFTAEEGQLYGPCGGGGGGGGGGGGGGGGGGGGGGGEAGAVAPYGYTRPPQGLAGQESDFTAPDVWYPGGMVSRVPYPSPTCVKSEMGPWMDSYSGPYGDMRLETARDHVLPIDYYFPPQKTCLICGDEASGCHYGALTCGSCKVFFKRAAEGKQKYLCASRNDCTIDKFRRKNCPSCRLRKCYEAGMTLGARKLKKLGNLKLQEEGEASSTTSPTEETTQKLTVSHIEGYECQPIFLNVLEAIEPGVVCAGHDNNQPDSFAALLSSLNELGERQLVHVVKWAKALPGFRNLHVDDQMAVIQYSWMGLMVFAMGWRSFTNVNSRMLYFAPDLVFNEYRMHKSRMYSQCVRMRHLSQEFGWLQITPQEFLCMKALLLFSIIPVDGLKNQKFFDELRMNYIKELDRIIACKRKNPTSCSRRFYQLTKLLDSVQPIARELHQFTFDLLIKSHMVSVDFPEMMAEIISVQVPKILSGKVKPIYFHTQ
In short: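 Cell line: GeneBLAzer AR-UAS-bla GripTite (HEK293). Stimulus: R1881 added after compound. Exposure: 16 h, 37C, 5% CO2. Readout: LiveBLAzer B/G FRET fluorescence after 2 h at room temperature.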

[19] = target: Androgen receptor (Homo sapiens) (UniProt P10275); assay: qHTS assay to identify small molecule agonists of the androgen receptor (AR) signaling pathway using the MDA cell line (AID 743040; also: nearly all actives have a fitted effect of over 20% in size)
In short: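 After a 5 h incubation at 37C and 0% CO2, MDA-kb2 reporter cells were dosed with compounds in DMSO and kept 16 h under the same conditions. Luciferase activity was then read as luminescence with ONE-Glo.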

[20] = target: Androgen receptor (Homo sapiens) (UniProt P10275); assay: qHTS assay to identify small molecule antagonists of the androgen receptor (AR) signaling pathway using the MDA cell line (AID 743042; also: nearly all actives have a fitted effect of over 55% in size; also: potency is read from the fitted curve at half-maximal effect)
In short: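 Antagonist mode: compounds plus R1881 agonist added to MDA-kb2 AR-luc cells, incubated 16 h at 37C. Luciferase reporter luminescence quantified, with multiplexed CellTiter-Fluor readout for cell viability.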

Row | Compound | outcome [1] | Potency [2] | outcome [3] | outcome [4] | outcome [5] | Potency [6] | Potency [7] | Potency [8] | Potency [9] | Potency [10] | Potency [11] | Potency [12] | Potency [13] | Potency [14] | Potency [15] | Potency [16] | Potency [17] | Potency [18] | outcome [19] | Potency [20]
1 | CC(C)Br | inactive | inactive | inactive | inactive | inactive | inactive | inactive | inactive | inactive | inactive | inactive | inactive | inactive | inactive | inactive | inactive |  |  |  | 
2 | COC(=O)C(C)N(C(=O)c1ccco1)c1c(C)cccc1C (centres undefined) | inactive | inactive | inactive | inactive | inactive | inactive | inactive | inactive | inactive | inactive | inactive |  | 54.4 µM (active) | inactive | inactive |  |  |  |  | 
3 | C#CCO | inactive | inactive | inactive | inactive | inactive | inactive | inactive | inactive | inactive | inactive | inactive | inactive | inactive | inactive | inactive |  |  |  |  | 
4 | CC(C)=CC1C(C(=O)OC(C#N)c2cccc(Oc3ccccc3)c2)C1(C)C (centres undefined) | inactive | inactive | inactive | inactive | inactive | inactive | inactive | inactive | inactive |  | inactive | inactive | inactive | inactive | inactive | inactive | inactive | inactive | inactive | inactive
5 | FC(F)C(F)(F)OCC(Cn1cncn1)c1ccc(Cl)cc1Cl (centres undefined) | inactive | inactive | inactive | inactive | inactive | inactive | inactive | inactive | inactive |  | inactive | 3.05 µM (active) | 4.83 µM (active) | 54.6 µM (active) |  |  | 7.65 µM (active) |  |  | 
6 | CC(Cc1ccc(O)cc1)NCC(O)c1cc(O)cc(O)c1 (centres undefined) | inactive | inactive | inactive | inactive | inactive | inactive | inactive | inactive | inactive | inactive | inactive | inactive | inactive | inactive | inactive | inactive | inactive |  |  | 
7 | CC(C)N(C(=O)CCl)c1ccccc1 | inactive | inactive | inactive | inactive | inactive | inactive | inactive | inactive |  | 24.5 µM (active) | 54.9 µM (active) | 21.7 µM (active) and 17.2 µM (active) | 2.17 µM (active) and 3.86 µM (active) |  |  | 27.3 µM (active) and 34.4 µM (active) | 9.69 µM (active) and 7.7 µM (active) | 8.71 µM (active) and 6.92 µM (active) | inactive | 30.6 µM (active) and 21.7 µM (active)
8 | O=[N+]([O-])c1ccccc1-c1ccccc1 | inactive | inactive | inactive | inactive | inactive | inactive | inactive | inactive |  |  | inactive | inactive | inactive | inactive | inactive | inactive | inactive |  |  | 
9 | O=C1C[C@@H]2OCC=C3CN4CC[C@]56c7ccccc7N1[C@H]5[C@H]2[C@H]3C[C@H]46 | inactive | inactive | inactive | inactive | inactive | inactive | inactive | inactive |  |  | inactive | 26.6 µM (active) | inactive and 26.6 µM (active) | inactive | inactive | inactive | inactive and 29.8 µM (active) |  |  | 
10 | CC[C@H](C)[C@H]1O[C@]2(C=C[C@@H]1C)C[C@@H]1C[C@@H](C/C=C(\C)[C@@H](O[C@H]3C[C@H](OC)[C@@H](O[C@H]4C[C@H](OC)[C@@H](NC)[C@H](C)O4)[C@H](C)O3)[C@@H](C)/C=C/C=C3\CO[C@@H]4[C@H](O)C(C)=C[C@@H](C(=O)O1)[C@]34O)O2 | inactive | inactive | inactive | inactive | inactive | inactive | inactive | inactive |  |  | 12.3 µM (active) | 0.686 µM (active) | 0.686 µM (active) | 2.19 µM (active) | 21.7 µM (active) | 1.22 µM (active) | 0.864 µM (active) |  |  | 
11 | CCC(C)Br (centres undefined) | inactive | inactive | inactive | inactive | inactive | inactive | inactive | inactive |  |  | inactive | inactive | inactive | inactive | inactive | inactive | inactive |  |  | 
12 | CCC[CH2][Sn]([CH2]CCC)([CH2]CCC)[CH2]CCC | inactive | inactive | inactive | inactive | inactive | inactive | inactive | inactive |  |  | 54.9 µM (active) | 7.7 µM (active) | 21.7 µM (active) | 43.6 µM (active) | 61.1 µM (active) | 30.6 µM (active) | 8.63 µM (active) |  |  | 
13 | CCC(OC(C)=O)C(CC(C)NC)(c1ccccc1)c1ccccc1 (centres undefined) | inactive | inactive | inactive | inactive | inactive | inactive | inactive | inactive |  |  | inactive | 7.76 µM (active) | 15.5 µM (active) | inactive | 27.5 µM (active) | 19.5 µM (active) | 15.5 µM (active) | 49.4 µM (active) | inactive | 21.9 µM (active)
14 | CCn1cc[n+](C)c1 (tested in a mixture with another compound) | inactive | inactive | inactive | inactive | inactive | inactive | inactive | inactive |  |  | inactive | inactive | inactive | inactive | inactive | inactive | inactive |  |  | 
15 | CC(C)C(Nc1ccc(C(F)(F)F)cc1Cl)C(=O)OC(C#N)c1cccc(Oc2ccccc2)c1 (centres undefined) | inactive | inactive | inactive | inactive | inactive | inactive | inactive | inactive |  |  | inactive | inactive | inactive | inactive | inactive | inactive | inactive |  |  | 
16 | C=CC(=C)C | inactive | inactive | inactive | inactive | inactive | inactive | inactive | inactive |  |  | inactive | 27.3 µM (active) | 21.7 µM (active) | inactive |  | inactive | 24.3 µM (active) |  |  | 
